Source: PubChem (several laboratories)
Myeloid diff MLP – induction of myeloid progenitor differentiation, primary screen, cell-based, flow cytometry, MLPCN library | ER-HoxA9 myeloid progenitors, lysozyme-GFP differentiation | calls only at 10 µM | hit rate 1% among 360,000;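 active = normalized GFP-positive differentiation at or above the plate's own cutoff, the solvent-only control mean plus 3 SD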;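 note: cells exposed to compound for four days before flow analysis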
CRFR2-BP antag – antagonists of CRF-BP/CRF-R2 complex, primary screen, cell-based, HEK293, calcium dye fluorescence, uHTS. CRF-induced calcium fluorescence. hit rate 0.59% among 350,000. inhibition, % at 11.8 µM. AID 588475, 2011;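 active = inhibition of the ligand-induced calcium signal above about 50% at the single tested concentration, limit read from the data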
RTF Ca sens act – cardiac RTF calcium sensitivity activators, primary screen, biochemical, IANBD-TnC fluorescence, EC20 calcium; activation, % at 7.2 µM; IANBD-labeled TnC RTF fluorescence at EC20 calcium; 0% EC20 calcium, 100% full calcium; Troponin I, cardiac muscle (Homo sapiens) + Troponin T, cardiac muscle (Homo sapiens) + …; hit rate 0.24% among 340,000;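 active = activation above the mean over all tested compounds plus 3 SD, cut at about 30% in these data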;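 note: rise in fluorescence read as greater calcium sensitivity of cardiac thin filaments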
CRFR2-BP ag – agonists of CRF-BP/CRF-R2 complex, primary screen, cell-based, HEK293, calcium dye fluorescence, uHTS; CRF-binding protein / CRF receptor 2 complex (human); calcium dye fluorescence (FLIPR); percent of saturating CRF peptide response; activation, % at 13.2 µM; hit rate 0.46% among 350,000; AID 588473, 2011;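 active = activation of at least 50%, plus an integration ratio under a set limit after plate pattern correction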;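 note: plate controls were neutral control wells without compound for no effect and CRF at EC100 for full effect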
RTF Ca sens inh – cardiac RTF calcium sensitivity inhibitors, primary screen, biochemical, IANBD-TnC fluorescence, EC70 calcium; Troponin I, cardiac muscle (Homo sapiens) + Troponin T, cardiac muscle (Homo sapiens) + …; hit rate 0.12% among 340,000; AID 493244, 2011; inhibition, % at 7.15 µM; IANBD-labeled cardiac RTF, Ca2+ fluorescence;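 active = inhibition above the mean inhibition of all tested compounds plus 3 SD, cut at about 17% in these data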;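 note: assay run at fixed EC70 calcium of 1.6 mM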
Starred values were filed as active, the others as inactive; i = inactive; . = no result given; + = active, no number. Sampled rows, rich in hits. Any-hit rate of the full collection: about 2.2%.

SMILES | Myeloid diff MLP | CRFR2-BP antag | RTF Ca sens act | CRFR2-BP ag | RTF Ca sens inh
COc1ccc(Cc2nnc(Nc3ccccc3)s2)cc1Br | + | -5 | -8 | 0 | 2
Clc1cc(/C=N\NC2=NCCN2)cc(Cl)n1 | i | -3 | . | 0 | .
CCO[C@@H]1OC(C(N)=O)=C[C@H](C(C)(C)C)[C@H]1CCCO | i | 109* | -2 | 1 | -9
COc1cccc(C2C(C(=O)c3ccc(C)o3)=C(O)C(=O)N2CCN2CCOCC2)c1OC (stereo not drawn) | i | 124* | -5 | -1 | -2
O=c1cc(O)n(Cc2ccc(F)cc2)c(=O)[nH]1 | i | -11 | 0 | 0 | -2
COc1ccc(O)c(C2=Nc3ccccc3N=C(c3ccccc3)C2)c1 | i | 0 | 1 | -1 | -1
COc1ccc(CNC(=O)c2cc3c(C)nc4ccccc4c3o2)c(OC)c1 | i | 58* | . | -6 | .
Cn1c(=O)n(C)c2cc(S(=O)(=O)Nc3ccccc3O)ccc21 | i | -2 | 5 | -1 | 1
CCCC(C)NC(=O)CSc1nc2ccc(C)cc2[nH]1 (stereo not drawn) | i | 3 | 6 | 1 | -10
O=C(/C=C/c1cccc(C(F)(F)F)c1)NNC(=O)c1ccncc1 | i | -9 | -2 | 1 | 8
C=CCN(c1ccccc1)S(=O)(=O)c1cccc(C(=O)OCC(=O)NCCOC)c1 | i | 55* | -6 | -2 | -3
O=C(NNC(=O)C12CC3CC(CC(C3)C1)C2)c1ccccc1O | i | -3 | -1 | 2 | -6
CCCN1C(=O)/C(=C/c2c(N3CCNC(=O)C3CC(=O)OCC)nc3c(C)cccn3c2=O)SC1=S (stereo not drawn) | + | -200 | 130* | 191* | -302
CCN(CC)c1ccc(/C=C/c2cc(-c3ccccc3)c3ccccc3n2)cc1 | + | -51 | 320* | 67* | -430
COc1cccc(/C=C(/C#N)c2nc3ccccc3[nH]2)c1OC(C)C(=O)O (stereo not drawn) | i | 2 | 35* | 0 | -1
CN=c1sc2ccccc2n1CC(O)c1ccccc1 (stereo not drawn) | i | -4 | -6 | -1 | 0
CCN(C)C1CN(Cc2cn(Cc3ccc(F)cc3)nn2)S(=O)(=O)C1 (stereo not drawn) | i | . | . | . | .
CCCCN1C(=O)C(CC(=O)NCCc2ccccn2)CC(C(=O)N(C(C)C)C(C)C)=C1C (stereo not drawn) | i | 9 | . | -1 | .
CCOC(=O)Cn1c(=O)oc2cc(S(=O)(=O)NC(C)(C)CC)ccc21 | i | 89* | 2 | 0 | -6
Cc1ccc2cc(C#N)c(N3CCCC3)nc2c1C | i | 17 | 12 | -2 | -6
COc1ccc(OC)c(/C=N/n2c(-c3n[nH]c4c3CCC4)n[nH]c2=S)c1 | i | 6 | 11 | -1 | -13
COc1ccc2cc(CN(CC3CCCO3)S(=O)(=O)c3ccc(C(C)=O)cc3)c(=O)[nH]c2c1 (stereo not drawn) | + | -3 | 5 | 0 | -10
CC1=C(C(=O)OCc2ccccc2)C(/C=C/c2ccccc2)N2C(=O)CCSC2=N1 (stereo not drawn) | i | 69* | 8 | 3 | -2
NC(=O)CSc1nnc(-c2cccc(S(=O)(=O)N3CCCCC3)c2)o1 | i | 7 | -2 | 1 | -5
O=C(CCNS(=O)(=O)c1ccccc1)NNC(=O)COc1ccccc1F | i | -2 | -1 | 1 | 4
CC1(C(=O)NS(=O)(=O)c2ccccc2Cl)CCN1C(=O)CCc1ccccc1 (stereo not drawn) | i | . | . | . | .
O=C(N/N=C/c1ccncc1)c1cccc(S(=O)(=O)Nc2ccc(Cl)cc2)c1 | + | -3 | -8 | 0 | 2
O=C(O)c1cc(NC(=O)c2ccc(Cl)c([N+](=O)[O-])c2)cc(C(=O)O)c1 | i | 2 | 5 | 0 | 3
CCn1nc(C(=O)Nc2nc(-c3ccccn3)cs2)c2ccccc2c1=O | i | 3 | 0 | 0 | -14
